# Laboratory results published in ChEMBL document CHEMBL3988442, “University of Dundee, Small-Polar-MMV Screening Library” (2021).
# For some of these results: Potency and affinity values are given separately.
# What was measured:
# Design in all cases: scale not given: direction of the effect not stated beside the values
# [1] = target: Protein translocase subunit SecA (Escherichia coli (strain K12)) (UniProt P10408); assay: Assay to Identify E. coli SecA ATPase Inhibitors; format: functional; conditions: 30 µM
# Chain of Protein translocase subunit SecA (Escherichia coli (strain K12)) (P10408 whole entry): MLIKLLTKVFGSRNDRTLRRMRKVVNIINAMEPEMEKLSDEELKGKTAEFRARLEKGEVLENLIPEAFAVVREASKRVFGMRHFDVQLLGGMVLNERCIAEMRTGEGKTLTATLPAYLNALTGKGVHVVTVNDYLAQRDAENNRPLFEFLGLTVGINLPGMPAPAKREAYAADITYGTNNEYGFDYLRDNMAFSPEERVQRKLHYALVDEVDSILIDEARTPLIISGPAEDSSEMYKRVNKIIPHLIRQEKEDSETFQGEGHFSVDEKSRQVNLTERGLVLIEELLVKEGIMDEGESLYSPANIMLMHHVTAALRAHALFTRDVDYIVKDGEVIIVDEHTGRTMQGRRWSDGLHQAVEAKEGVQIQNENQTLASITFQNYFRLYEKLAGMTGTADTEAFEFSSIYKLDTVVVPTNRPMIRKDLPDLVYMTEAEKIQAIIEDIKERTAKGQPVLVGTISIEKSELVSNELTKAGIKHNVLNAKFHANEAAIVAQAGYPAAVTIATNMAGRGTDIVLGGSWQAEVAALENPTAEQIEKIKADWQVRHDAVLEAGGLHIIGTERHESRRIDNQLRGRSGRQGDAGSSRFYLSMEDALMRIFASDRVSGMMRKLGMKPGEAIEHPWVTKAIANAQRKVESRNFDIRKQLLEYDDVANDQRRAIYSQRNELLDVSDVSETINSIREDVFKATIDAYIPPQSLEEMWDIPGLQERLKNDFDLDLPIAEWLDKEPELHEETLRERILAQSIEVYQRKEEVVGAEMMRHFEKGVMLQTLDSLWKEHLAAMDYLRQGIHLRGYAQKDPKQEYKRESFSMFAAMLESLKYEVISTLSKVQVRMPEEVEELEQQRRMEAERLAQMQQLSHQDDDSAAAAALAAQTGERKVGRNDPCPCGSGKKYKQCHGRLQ
# [2] = target: T1, Ubiquitin-activating enzyme e1, putative (Leishmania donovani (strain BPK282A1)) (UniProt E9BSI1); assay: Leishmania donovani Ubiquitin Activating Enzyme (LdE1); format: functional; conditions: 30 µM
# T1 sequence (whole entry): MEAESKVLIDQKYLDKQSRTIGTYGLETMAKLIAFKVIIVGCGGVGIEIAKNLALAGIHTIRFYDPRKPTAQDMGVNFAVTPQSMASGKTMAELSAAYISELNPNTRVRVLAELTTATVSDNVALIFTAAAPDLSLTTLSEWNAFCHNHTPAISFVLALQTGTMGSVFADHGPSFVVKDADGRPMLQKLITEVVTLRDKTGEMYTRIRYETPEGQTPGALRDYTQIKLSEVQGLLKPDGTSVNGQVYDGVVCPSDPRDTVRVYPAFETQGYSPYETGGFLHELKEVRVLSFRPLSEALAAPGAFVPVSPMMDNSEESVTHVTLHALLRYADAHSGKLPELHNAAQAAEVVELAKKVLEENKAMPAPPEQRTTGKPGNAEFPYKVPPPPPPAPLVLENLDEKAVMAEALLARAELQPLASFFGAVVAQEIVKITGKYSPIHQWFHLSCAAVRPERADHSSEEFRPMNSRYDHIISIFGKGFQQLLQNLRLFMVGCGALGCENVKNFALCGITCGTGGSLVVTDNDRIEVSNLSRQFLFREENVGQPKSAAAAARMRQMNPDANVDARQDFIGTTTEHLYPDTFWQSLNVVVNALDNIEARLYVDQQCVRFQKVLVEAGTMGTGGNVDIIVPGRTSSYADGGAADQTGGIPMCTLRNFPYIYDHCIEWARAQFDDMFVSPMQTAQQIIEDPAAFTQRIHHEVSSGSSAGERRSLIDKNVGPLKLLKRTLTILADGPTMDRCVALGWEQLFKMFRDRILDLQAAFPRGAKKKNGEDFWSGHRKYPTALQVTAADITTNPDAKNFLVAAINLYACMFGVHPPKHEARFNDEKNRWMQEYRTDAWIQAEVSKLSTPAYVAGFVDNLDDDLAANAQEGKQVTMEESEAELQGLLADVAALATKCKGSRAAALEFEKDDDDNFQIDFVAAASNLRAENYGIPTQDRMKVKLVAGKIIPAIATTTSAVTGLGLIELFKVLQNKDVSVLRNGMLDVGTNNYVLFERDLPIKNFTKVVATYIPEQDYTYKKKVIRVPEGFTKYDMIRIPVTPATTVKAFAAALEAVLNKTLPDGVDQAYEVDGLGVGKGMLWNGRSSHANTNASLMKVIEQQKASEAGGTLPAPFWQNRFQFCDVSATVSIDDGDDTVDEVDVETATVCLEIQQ
# [3] = target: AMP-activated protein kinase, AMPK (Homo sapiens) (UniProt P54646+O43741+P54619+Q9UGJ0+Q9Y478+Q13131+Q9UGI9); assay: AMP-dependent Kinase enzyme assay. An in vitro enzyme assay that detects ADP turnover that is directly proportional to AMPK activity. This uses naive AMPK that is activated during the assay with MK-8722; format: functional; conditions: 30 µM
# [4] = target: Sialic acid-binding Ig-like lectin 9 (Homo sapiens) (UniProt Q9Y336); assay: Hs-Siglec9 ALPHAscreen SOP 20170721; conditions: 10 µM
# Chain of Sialic acid-binding Ig-like lectin 9 (Homo sapiens) (Q9Y336 whole entry): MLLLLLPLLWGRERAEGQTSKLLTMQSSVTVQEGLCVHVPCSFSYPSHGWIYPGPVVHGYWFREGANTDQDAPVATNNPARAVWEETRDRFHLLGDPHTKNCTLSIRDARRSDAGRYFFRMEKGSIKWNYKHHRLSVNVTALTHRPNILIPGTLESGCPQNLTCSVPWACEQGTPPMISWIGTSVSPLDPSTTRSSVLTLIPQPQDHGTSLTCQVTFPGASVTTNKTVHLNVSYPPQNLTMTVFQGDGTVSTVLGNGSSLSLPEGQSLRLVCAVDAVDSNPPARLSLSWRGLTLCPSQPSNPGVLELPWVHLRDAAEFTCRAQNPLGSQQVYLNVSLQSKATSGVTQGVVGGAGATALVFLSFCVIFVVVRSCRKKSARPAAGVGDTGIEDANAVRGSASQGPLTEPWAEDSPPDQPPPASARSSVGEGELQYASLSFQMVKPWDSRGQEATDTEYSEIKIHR
# Trypanosoma cruzi = assay: Trypanosoma cruzi phosphomannomutase and mannose-1-phosphate guanylyltransferase assay; format: functional; conditions: 10 µM
# [5] = target: T2, Arginase-2, mitochondrial (Homo sapiens) (UniProt P78540); assay: in vitro enzyme assay to detect the production of urea directly proportional to the activity of Arginase II; format: functional; conditions: 33.3 µM; further: in the data most compounds retested in dose-response had high values
# T2 sequence (whole entry): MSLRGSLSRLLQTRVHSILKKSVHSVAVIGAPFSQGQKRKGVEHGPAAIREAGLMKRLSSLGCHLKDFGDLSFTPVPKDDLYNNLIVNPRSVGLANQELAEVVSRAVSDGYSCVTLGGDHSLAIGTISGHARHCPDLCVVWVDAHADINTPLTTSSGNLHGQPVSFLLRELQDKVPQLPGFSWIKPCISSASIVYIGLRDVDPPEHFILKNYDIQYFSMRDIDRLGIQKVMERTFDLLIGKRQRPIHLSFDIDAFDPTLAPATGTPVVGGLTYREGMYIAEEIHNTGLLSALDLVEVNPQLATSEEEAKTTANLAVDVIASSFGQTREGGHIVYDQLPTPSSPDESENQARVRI
# [6] = target: T3, Proteasome subunit beta (Trypanosoma cruzi) (UniProt O96673); assay: Trypanosoma cruzi proteasome chymotrypsin-like activity (TcProtChymo) assay.; further: in the data most compounds retested in dose-response had high values; format: functional; conditions: 9.37 µM
# T3 sequence (whole entry): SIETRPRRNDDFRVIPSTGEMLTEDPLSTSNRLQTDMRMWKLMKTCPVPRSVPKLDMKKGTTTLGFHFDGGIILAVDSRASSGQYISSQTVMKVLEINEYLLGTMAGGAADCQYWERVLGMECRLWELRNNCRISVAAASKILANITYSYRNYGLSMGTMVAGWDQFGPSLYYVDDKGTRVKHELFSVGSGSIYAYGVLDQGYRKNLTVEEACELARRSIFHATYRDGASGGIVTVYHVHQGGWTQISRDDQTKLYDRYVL
# Homo sapiens = species: Homo sapiens; assay: To identify inhibition of the IFN signalling (Jak-Stat) pathway via expression of an eGFP reporter gene under the control of an IFN-stimulated response element (ISRE) containing MxA promoter.; format: functional; conditions: 30 µM
# [7] = target: T4, Tyrosyl-tRNA synthetase, putative (Trypanosoma cruzi (strain CL Brener)) (UniProt Q4DSP6); assay: Trypanosoma cruzi tyrosyl tRNA synthetase (TcYRS) _High Tyrosine SOP; format: functional; conditions: 30 µM; further: in the data most compounds retested in dose-response had high values
# T4 sequence (whole entry): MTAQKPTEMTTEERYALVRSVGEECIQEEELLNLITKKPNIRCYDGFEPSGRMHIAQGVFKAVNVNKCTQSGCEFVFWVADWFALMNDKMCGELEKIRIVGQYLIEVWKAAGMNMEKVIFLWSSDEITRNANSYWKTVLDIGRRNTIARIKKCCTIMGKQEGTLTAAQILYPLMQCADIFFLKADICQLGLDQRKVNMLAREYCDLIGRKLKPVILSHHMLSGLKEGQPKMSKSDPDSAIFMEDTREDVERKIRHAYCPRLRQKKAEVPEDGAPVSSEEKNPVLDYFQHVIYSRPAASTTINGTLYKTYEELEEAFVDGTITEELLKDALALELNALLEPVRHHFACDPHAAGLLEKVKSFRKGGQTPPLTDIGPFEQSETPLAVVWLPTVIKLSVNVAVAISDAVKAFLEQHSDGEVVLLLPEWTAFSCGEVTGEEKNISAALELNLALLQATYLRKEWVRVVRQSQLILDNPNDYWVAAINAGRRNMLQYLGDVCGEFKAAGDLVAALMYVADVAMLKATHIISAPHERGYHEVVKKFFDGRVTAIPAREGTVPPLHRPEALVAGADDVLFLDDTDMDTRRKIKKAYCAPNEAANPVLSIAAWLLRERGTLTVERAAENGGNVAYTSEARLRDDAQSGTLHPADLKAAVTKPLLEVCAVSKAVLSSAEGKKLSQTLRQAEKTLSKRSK
# [8] = target: T4, Tyrosyl-tRNA synthetase, putative (Trypanosoma cruzi (strain CL Brener)); assay: Trypanosoma cruzi tyrosyl tRNA synthetase (TcYRS) SOP; format: functional; conditions: 30 µM
# [9] = target: Chromo domain-containing protein 1 (Saccharomyces cerevisiae (strain ATCC 204508 / S288c) (Baker's yeast)) (UniProt P32657); assay: ScCHD-1 Enzyme Inhibition Assay; format: functional; conditions: 30 µM; further: in the data most compounds retested in dose-response had high values
# Chain of Chromo domain-containing protein 1 (Saccharomyces cerevisiae (strain ATCC 204508 / S288c) (Baker's yeast)) (P32657 whole entry, the tested form may be a part): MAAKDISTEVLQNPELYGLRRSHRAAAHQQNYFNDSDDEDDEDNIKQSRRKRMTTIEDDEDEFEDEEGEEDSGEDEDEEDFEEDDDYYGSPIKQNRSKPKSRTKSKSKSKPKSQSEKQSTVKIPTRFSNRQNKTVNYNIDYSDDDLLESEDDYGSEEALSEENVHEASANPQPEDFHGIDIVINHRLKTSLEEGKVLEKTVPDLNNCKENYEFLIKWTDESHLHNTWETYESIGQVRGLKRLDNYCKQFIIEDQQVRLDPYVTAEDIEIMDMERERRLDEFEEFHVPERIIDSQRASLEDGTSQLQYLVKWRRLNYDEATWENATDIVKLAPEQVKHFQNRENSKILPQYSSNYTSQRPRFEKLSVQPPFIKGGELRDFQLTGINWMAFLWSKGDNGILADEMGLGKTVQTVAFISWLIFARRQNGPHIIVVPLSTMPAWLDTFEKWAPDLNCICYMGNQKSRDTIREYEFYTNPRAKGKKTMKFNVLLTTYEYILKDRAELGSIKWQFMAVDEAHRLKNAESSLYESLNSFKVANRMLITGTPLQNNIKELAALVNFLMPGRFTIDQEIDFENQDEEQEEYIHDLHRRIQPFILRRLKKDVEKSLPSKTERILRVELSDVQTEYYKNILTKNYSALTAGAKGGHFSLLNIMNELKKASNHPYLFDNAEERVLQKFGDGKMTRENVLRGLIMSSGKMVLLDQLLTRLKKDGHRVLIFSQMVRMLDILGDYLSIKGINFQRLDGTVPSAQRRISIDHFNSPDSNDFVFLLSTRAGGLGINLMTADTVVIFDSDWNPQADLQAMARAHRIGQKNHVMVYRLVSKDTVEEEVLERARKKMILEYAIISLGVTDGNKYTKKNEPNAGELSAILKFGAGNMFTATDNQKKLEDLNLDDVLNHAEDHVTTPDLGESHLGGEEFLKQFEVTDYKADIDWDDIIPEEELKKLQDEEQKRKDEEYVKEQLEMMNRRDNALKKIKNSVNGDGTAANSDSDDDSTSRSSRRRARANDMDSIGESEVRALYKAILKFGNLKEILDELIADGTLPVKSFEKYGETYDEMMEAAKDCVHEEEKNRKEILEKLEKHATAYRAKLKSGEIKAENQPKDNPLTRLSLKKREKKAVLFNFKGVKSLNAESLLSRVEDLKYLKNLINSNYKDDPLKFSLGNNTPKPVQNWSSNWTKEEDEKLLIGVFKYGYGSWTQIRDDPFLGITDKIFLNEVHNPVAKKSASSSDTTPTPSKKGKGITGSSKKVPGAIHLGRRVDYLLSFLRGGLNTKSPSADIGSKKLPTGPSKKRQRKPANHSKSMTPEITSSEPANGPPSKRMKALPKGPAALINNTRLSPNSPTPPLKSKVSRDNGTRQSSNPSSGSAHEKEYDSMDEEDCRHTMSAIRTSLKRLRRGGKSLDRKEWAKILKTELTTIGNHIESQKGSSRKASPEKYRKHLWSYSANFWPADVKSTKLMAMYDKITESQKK
SMILES,Percent Effect [1] [%],Percent Effect [2] [%],Percent Effect [3] [%],Percent Effect [4] [%],Percent Effect (Trypanosoma cruzi) [%],Percent Effect [5] [%],Percent Effect [6] [%],Percent Effect (Homo sapiens) [%],Percent Effect [7] [%],Percent Effect [8] [%],Percent Effect [9] [%]
CCOc1cc(/C=C/c2ncc(C(=O)O)s2)cc(Cl)c1OC,-1.71,8.86,6.6,1.04,-7.28,-4.52,12.3,10.1,0,7.59,-21.1
Cc1nc(C)c(C(=O)N2CCCC2c2nnc3n2CCCCC3)s1 (stereo not given),-2.68,13.5,-4.05,1.58,0.586,5.42,14.3,3.62,11.9,11,-0.436
CC1CCCN(Cc2csc(-c3ncccn3)n2)CC1 (stereo not given),-3.33,-16.2,-12.5,18.6,8.26,-1.66,20.5,29.2,13.9,15.8,2.62
CCNC(=O)N1CCN(Cc2nc3ccccc3[nH]2)[C@@H]2CS(=O)(=O)C[C@@H]21,-3.35,5.41,-2.19,-3.56,-4.2,2.23,15.2,1.54,4.3,11.1,-3.76
CCc1noc(C(C)N(C)CC(=O)Nc2cccc(C)n2)n1 (stereo not given),0.372,0,5.73,0.963,-0.979,0.909,7.28,0.0607,-1.07,0,2.92
CCC1CN(C(=O)c2ccc(=O)[nH]c2)CCC(=O)N1Cc1ccccc1 (stereo not given),-1.75,4.17,-3.51,-12.5,-3.21,3.09,14,14.1,0,2.56,-2.44
O=C(c1cnc(-c2ccco2)s1)N1CCCC1Cn1cccn1 (stereo not given),-4.62,3.8,8.45,0.321,2.97,1.5,9.09,13,7.29,5.06,0.437
CC(Cn1ccnc1)NC(=O)N1CCN(Cc2cccnc2)CC1 (stereo not given),-5,18.4,-6.12,5.79,8.46,-3.83,11.5,4.46,7.35,19.5,-10.3
O=C1CCSCC(C(=O)N2CCN(C3CCCCC3)CC2)N1 (stereo not given),-2.82,0,-2.68,-4.3,0.979,3.64,2.48,-1.47,5.38,12.5,-0.805
CCOCC1CN(C(=O)c2cscn2)Cc2nnn(CC3CC3)c21 (stereo not given),-0.829,10.8,1.84,-5.91,0.88,4.14,18.4,-1.13,2.16,7.69,-1.63
Cn1c(CN2CCCC2)nnc1C1CCCN(C(=O)C2CCOCC2)C1 (stereo not given),-3.02,5.41,-5.63,28.6,5.99,22.9,8.1,6.46,4.76,4.88,-11.7
Cn1cc(CN2CCc3c(nc(-c4ccccn4)[nH]c3=O)C2)cn1,-4.53,2.67,8.84,5.72,-2.56,-1.17,6.78,-0.565,12.8,19.2,-1.71
O=C(NCc1nncn1-c1ccccc1)C1CC(=O)N(CC2CC2)C1 (stereo not given),-6.4,5.41,-8.14,7.22,-3.3,24.4,-0.901,8.14,3.45,3.7,-2.19
Cn1cnc2c1C(COCC1CCOCC1)CN(C(=O)c1ccoc1)C2 (stereo not given),1.37,18.7,4.82,-8.07,1.38,-1.63,14.5,-17.8,1.06,6.41,-5.31
Cc1cc(C)c2nc(CN3CCCC(c4cc[nH]n4)C3)cc(O)c2c1 (stereo not given),-1.83,0,3.31,-3.01,-3.28,0,8.62,23.3,3.7,14.6,-5.03
COc1cccc(CCC2CCCN(C(=O)C3=NN(C)C(=O)CC3)C2)c1 (stereo not given),-0.975,-10.8,-2.43,-1.4,-3.28,0.952,3.79,6.9,3.7,4.88,-1.44
CCCC(Nc1c(C#N)c(=O)n(C)c(=O)n1C)c1ccc(F)cc1F (stereo not given),-5.68,10.1,0.965,11,5.19,4.18,0.573,1.79,7.39,13.9,-4.28
COCCN(CCc1ccccc1)Cc1nc2c(cnn2C)c(=O)[nH]1,-1.78,13.5,1.09,15.2,1.04,-2.81,-0.36,-11.6,7.39,18.5,-9.44
Cc1cc(C)c2c(OCC(=O)NC(C)C)nn(C)c2n1,-3.72,10.8,-1.72,25.4,7.72,11.4,6.9,10.7,0.529,12.2,-13
Cc1cc(C)c2cc(CNCc3ccccc3)c3nn(C)c(=O)n3c2c1,-8.18,9.46,-1.18,8.69,2.96,-2.09,10.3,13.4,4.3,3.9,-30.5
